In PubChem BioAssay:

Each compound was assayed against Albumin (Bos taurus) (UniProt P02769) (assay: compounds binding labelled BSA control protein – biochemical, small-molecule microarray, Alexa647 label, 635/667 nm fluorescence, artefact control for SMM control protein annotation, profiling panel (AID 1118;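 also: score merges 667 nm emission intensity and signal-to-noise per printed compound spot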)). Conditions: BSA-A647 binding, fluorescence 635 nm, higher = more signal.
Chain of Albumin (Bos taurus) (P02769 whole entry, looked up): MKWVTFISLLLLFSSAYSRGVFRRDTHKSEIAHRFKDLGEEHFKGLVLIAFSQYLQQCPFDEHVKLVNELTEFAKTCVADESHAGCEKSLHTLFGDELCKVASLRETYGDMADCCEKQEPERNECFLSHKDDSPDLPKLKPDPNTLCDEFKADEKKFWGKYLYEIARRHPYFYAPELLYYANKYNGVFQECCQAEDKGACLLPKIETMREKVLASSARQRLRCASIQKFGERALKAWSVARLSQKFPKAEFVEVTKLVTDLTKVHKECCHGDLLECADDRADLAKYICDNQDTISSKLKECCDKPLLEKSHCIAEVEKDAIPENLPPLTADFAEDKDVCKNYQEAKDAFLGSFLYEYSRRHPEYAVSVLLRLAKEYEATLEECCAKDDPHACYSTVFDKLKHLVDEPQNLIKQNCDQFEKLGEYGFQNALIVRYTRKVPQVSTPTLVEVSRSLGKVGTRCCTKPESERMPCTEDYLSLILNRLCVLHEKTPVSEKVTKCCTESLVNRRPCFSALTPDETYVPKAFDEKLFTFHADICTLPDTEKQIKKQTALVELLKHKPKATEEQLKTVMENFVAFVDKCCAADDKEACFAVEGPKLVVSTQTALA

| SMILES | composite z-score |
| --- | --- |
| [N-]=[N+]=NCc1ccccc1[C@H]1OC(c2ccc(OCCCO)cc2)=N[C@@]1(Cc1ccccc1)C(=O)NCC(O)CO (stereo partly specified) | 0.691 |
| NC(=O)NCC#Cc1ccc2c(c1)[C@]1(C(=O)N2)[C@H](c2ccccc2OCCO)N2[C@H](c3ccccc3)[C@H](c3ccccc3)OC(=O)[C@H]2[C@@H]1C(=O)N1CCCCCCC1 | 0.0389 |
| CC(C)(C)OC(=O)CC[C@@]1(C(N)=O)N=C(c2ccc(OCCCO)cc2)O[C@@H]1c1ccccc1N=[N+]=[N-] | 0.501 |
| C=CCC(OC(C)=O)[C@@H]1[C@@H](N(Cc2ccc(-c3cccc(C(F)(F)F)c3)o2)C(=O)Cc2ccc(OC)cc2)c2cc(OCCCO)ccc2N1C(=O)Cc1ccc(OC)cc1 (stereo partly specified) | 0.478 |
| CCOC(=O)C1=CC[C@@H](c2cccc(Cl)c2)N(S(=O)(=O)c2ccc(C)cc2)[C@H]1c1ccc(C#N)cc1 | 1.01 |
| Cc1ccc(F)cc1S(=O)(=O)N[C@@H]1CCN(Cc2ccc(C(F)(F)F)cc2)C1 | -0.973 |
| C/C=C/[C@H](CCn1cc([C@H](O)c2ccccc2)nn1)[Si](C)(C)c1ccc(OC)cc1 | -0.7 |
| COCC1C2CC[C@H]3C(OCc4ccc(F)cc4C(F)(F)F)OC[C@]4(C)[C@H]3C2=C(CN4C(=O)OC(C)(C)C)[C@H](C)C1COC (stereo partly specified) | 1.05 |
| C=C(/C(=C/C[C@@H](OC(=O)c1ccncc1)c1ccc(CO)o1)c1cc(C(=O)OC)ccc1OC)C(C)C | 0.83 |
| O=C1O[C@@H](c2ccccc2)[C@@H](c2ccccc2)N2[C@@H](c3ccc(O)cc3)[C@]3(C(=O)Nc4ccccc43)[C@@H](C(=O)N3CCCCCCC3)[C@H]12 | 0.875 |
| COC(=O)[C@@]1(Cc2ccc(F)cc2)[C@H]2c3cc(C(=O)N4CCCC4)n(CCc4ccc(OC)c(Br)c4)c3C[C@H]2CN1C(=O)c1ccccc1 | 0.843 |
| Cc1c(NC(=O)/C(C#N)=C/C=C/c2ccccc2)c(=O)n(-c2ccccc2)n1C | 0.566 |
| C=C(C(=O)CC[C@@H](OC(=O)c1cccnc1)c1ccc(OCCO)cc1)C(C)C | -0.541 |
| O=c1cccc(-c2cccc3ccccc23)o1 | 0.702 |
| Cc1ccc(S(=O)(=O)N2CC(C(=O)O)=CCC2c2ccccc2)cc1 (stereo unspecified) | 0.465 |
| O=S(=O)(NCCCO)c1ccc(Br)cc1 | 0.45 |

| SMILES | composite z-score |
| --- | --- |
| C=CCOC(=O)[C@@H]1[C@H]2C(=O)O[C@H](c3ccccc3)[C@H](c3ccccc3)N2[C@H](c2ccc(OCCOC(=O)[C@H]3C[C@H]4C(=O)N[C@@H](Cc5ccccc5)C(=O)N4[C@H]3c3ccc(O)cc3)cc2)[C@@]12C(=O)Nc1ccc(I)cc12 | -0.893 |
| C=CCNC(=O)[C@H]1[C@@H]2C(=O)O[C@@H](c3ccccc3)[C@@H](c3ccccc3)N2[C@@H](c2ccc(O)cc2)[C@]12C(=O)Nc1ccc(C#Cc3ccc(OC)cc3)cc12 | -0.208 |
| C[N+](C)(C)CCCC[C@@H]1NC(=O)[C@H]2C[C@@H](C(=O)O)[C@@H](c3cccc(OCCO)c3)N2C1=O | 0.969 |
| Cn1c2c(c3ccccc31)C(=O)C1NC2C=CC1(C)C(=O)OCc1ccccc1 (stereo unspecified) | 0.445 |
| CCCCC(=C=CC[C@H](O)c1ccccc1OCCO)C[C@H](O)c1cc(Cl)cc(Cl)c1O | 0.233 |
| COc1c(C)cc(-c2cc3c(c(-c4ccccc4)n2)[Si](C(C)C)(C(C)C)O[C@H]3c2ccccc2)cc1C | -0.102 |
| C=CCN1Cc2ccccc2C[C@]2(N=C(c3ccc(OCCCO)cc3)O[C@@H]2c2ccccc2)C1=O | 0.025 |
| O=C(N1CCCCC1)[C@]1(CCS(=O)(=O)c2ccccc2)N=C(c2ccc(OCCCO)cc2)O[C@@H]1c1ccccc1 | 0.431 |
| COc1ccc([Si](C)(C)[C@@H]2[C@@H](CCO)O[C@]3(C(=O)N(Cc4ccccc4)c4ccc(N(C=O)c5ccccc5)cc43)[C@H]2C)cc1 | 0.624 |
| Cc1ccc(S[C@]2(C(=O)NCCCN(C)C)CC(=O)N(C(C)C)[C@@H]2c2ccc(CO)cc2I)cc1 | 0.746 |
| C=C(COC)C(=O)CC[C@H](OC(=O)c1cccnc1)c1ccccc1OCCO | 0.233 |
| CC(c1ccccc1)C(O)C1C=CC2C(=O)N(Cc3ccccc3)C(=O)C2N1n1cnnc1 (stereo unspecified) | 0.405 |
| CN1C(=O)C2C=CC(C(O)C(C)(C)C)N(Nc3ccccc3)C2C1=O (stereo unspecified) | 0.494 |
| CS(=O)(=O)CCOC(=O)C1=CC(c2ccc(CO)cc2)=CC(c2cccs2)N(Cc2cccc(OC(F)(F)F)c2)C=C1C(=O)OCCS(C)(=O)=O (stereo unspecified) | 0.735 |
| Cc1ccc([C@H]2C(C(=O)O)=C[C@@H](C(C)C)N2S(=O)(=O)c2ccc(C)cc2)cc1 | 0.284 |
